Experiment [1] in a line: qHTS assay for small molecules that induce genotoxicity in human embryonic kidney cells expressing luciferase-tagged ATAD5 (AID 651632). Further: on the % scale 0 is the no-effect control and ±100 the full control effect; nearly all actives have a fitted effect of over 15% in size. The essentials:
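Concentration-response screen for ATAD5 upregulation in HEK293T luciferase reporter cells; 16 hr treatment at 37C, then luminescence after 30 min with Amplite at room temperature.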

Experiment [2] is described as follows: qHTS assay for small molecule agonists of the p53 signaling pathway - cell viability (AID 651633; calls by dose curve; further: nearly all actives have a fitted effect of over 30% in size; further: potency means the concentration at half of the fitted maximal effect). The essentials: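 p53RE-bla cells, seeded at 4,000 per well and rested 5 h at 37 C/5% CO2, received compounds in DMSO for 16 h at 37 C. CellTiter-Glo was then added, and luminescence was read after 30 min at room temperature to gauge cytotoxicity.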
Experiment [3] can be described thus: qHTS assay for small molecules that induce genotoxicity in human embryonic kidney cells expressing luciferase-tagged ATAD5 - cell viability (AID 651634; calls by dose curve; further: on the % scale 0 is the no-effect control and ±100 the full control effect; nearly all actives have a fitted effect of over 25% in size). The essentials:
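15.5 hr compound or vehicle exposure of HEK293T cells expressing luciferase-tagged ATAD5 at 37C; live-cell protease activity is read by fluorescence after 30 min of CellTiter-Fluor.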

Experiment [4] is described as follows: qHTS assay to test for compound auto fluorescence at 590 nm (red) in HepG2 cells (AID 720674). Further: on the % scale 0 is the no-effect control and ±100 the full control effect. The essentials: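 Compound auto-fluorescence is scored relative to Rose Bengal sodium, measured at 540/590 nm in live HepG2 cultures after 1 hr compound contact (37 C, 5% CO2).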
Experiment [5] in a line: qHTS assay to test for compound auto fluorescence at 535 nm (green) in HepG2 cells (AID 720675). Further: on the % scale 0 is the no-effect control and ±100 the full control effect.
A short description of experiment [6]: qHTS assay to test for compound auto fluorescence at 460 nm (blue) in HEK293 cells (AID 720678). Further: on the % scale 0 is the no-effect control and ±100 the full control effect. The essentials: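 Cells were seeded and left to adhere for 4-5 hr at 37C. Compounds were then pin-transferred. After an overnight incubation at 37C under 5% CO2, intrinsic fluorescence at 405/460 nm was measured and referenced to triamterene.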
The nature of experiment [7]: qHTS assay to test for compound auto fluorescence at 590 nm (red) in HEK293 cells (AID 720679). Further: on the % scale 0 is the no-effect control and ±100 the full control effect. The essentials: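 Each well held 2,000 HEK293 cells in medium containing 10% dialyzed FBS. Following 4-5 hr attachment at 37C, 23 nL test compound or DMSO was added; plates sat overnight, and red fluorescence (540/590nm) was recorded.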
Experiment [8] in a line: qHTS assay to test for compound auto fluorescence at 535 nm (green) in HEK293 cells (AID 720680). Further: on the % scale 0 is the no-effect control and ±100 the full control effect.
Experiment [9] can be described thus: qHTS assay to test for compound auto fluorescence at 460 nm (blue) in HEK293 cell free culture (AID 720681). Further: on the % scale 0 is the no-effect control and ±100 the full control effect. The essentials:
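Test compounds were pinned into cell-free culture medium (DMEM with 10% FBS) and fluorescence was read directly at Ex/Em 405/460 nm. Signals were expressed as fluorescence equivalents of triamterene, with DMSO vehicle as control.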

Experiment [10] in a line: qHTS assay to test for compound auto fluorescence at 535 nm (green) in HEK293 cell free culture (AID 720682). Further: on the % scale 0 is the no-effect control and ±100 the full control effect. The essentials:
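Compounds were pin-transferred into cell-free DMEM with 10% FBS, and green fluorescence was read at excitation 485 nm and emission 535 nm. Intensities were expressed as fluorescein-equivalent values.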

Experiment [11] is described as follows: qHTS assay to test for compound auto fluorescence at 590 nm (red) in HEK293 cell free culture (AID 720683). Further: on the % scale 0 is the no-effect control and ±100 the full control effect. The method in brief: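 Tox21 10K library compounds were pinned into cell-free DMEM with 10% FBS and fluorescence was read at excitation 540 nm. Activity is expressed as Rose Bengal sodium equivalency.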
Experiment [12] in a line: qHTS assay to test for compound auto fluorescence at 590 nm (red) in HepG2 cell free culture (AID 720684). Further: on the % scale 0 is the no-effect control and ±100 the full control effect. The method in brief:
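Ex 540 / Em 590 nm read of compound in cell-free MEM (10% FBS). Rose Bengal sodium reference.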

A short description of experiment [13]: qHTS assay to test for compound auto fluorescence at 460 nm (blue) in HepG2 cell free culture (AID 720685). Further: on the % scale 0 is the no-effect control and ±100 the full control effect. The essentials:
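Cell-free plates of MEM plus 10% FBS received 23 nL compound or DMSO vehicle; blue-channel (405/460 nm) intensity scored against triamterene as reference fluorophore.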

The nature of experiment [14]: qHTS assay to test for compound auto fluorescence at 535 nm (green) in HepG2 cell free culture (AID 720686). Further: on the % scale 0 is the no-effect control and ±100 the full control effect.
A short description of experiment [15]: qHTS assay to test for compound auto fluorescence at 460 nm (blue) in HepG2 cells (AID 720687). Further: on the % scale 0 is the no-effect control and ±100 the full control effect. The essentials: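 Cells (2,000/well in MEM with 10% FBS) attached overnight at 37 C, then were exposed to compound or DMSO for 1 hr at 37 C, 5% CO2. Fluorescence read at Ex/Em 405/460 nm, expressed as triamterene-equivalent signal.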
In experiment [16] the target is Glucocorticoid receptor (Homo sapiens) (UniProt P04150). The experiment is described as follows: qHTS assay to identify small molecule agonists of the glucocorticoid receptor (GR) signaling pathway (AID 720691; active means well fitted activation curve with a large enough effect in the signal ratio in the repeat runs, not every such curve was filed as active; the % refers to the signal ratio; further: on the % scale 0 is the no-effect control and ±100 the full control effect). The method in brief: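 Measures GR pathway activation through a GRE-beta-lactamase reporter stably integrated in HeLa cells, with 18 h compound treatment at 37 C and fluorescence detection using a FRET substrate.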
Sequence of Glucocorticoid receptor (Homo sapiens) (P04150 whole entry, looked up): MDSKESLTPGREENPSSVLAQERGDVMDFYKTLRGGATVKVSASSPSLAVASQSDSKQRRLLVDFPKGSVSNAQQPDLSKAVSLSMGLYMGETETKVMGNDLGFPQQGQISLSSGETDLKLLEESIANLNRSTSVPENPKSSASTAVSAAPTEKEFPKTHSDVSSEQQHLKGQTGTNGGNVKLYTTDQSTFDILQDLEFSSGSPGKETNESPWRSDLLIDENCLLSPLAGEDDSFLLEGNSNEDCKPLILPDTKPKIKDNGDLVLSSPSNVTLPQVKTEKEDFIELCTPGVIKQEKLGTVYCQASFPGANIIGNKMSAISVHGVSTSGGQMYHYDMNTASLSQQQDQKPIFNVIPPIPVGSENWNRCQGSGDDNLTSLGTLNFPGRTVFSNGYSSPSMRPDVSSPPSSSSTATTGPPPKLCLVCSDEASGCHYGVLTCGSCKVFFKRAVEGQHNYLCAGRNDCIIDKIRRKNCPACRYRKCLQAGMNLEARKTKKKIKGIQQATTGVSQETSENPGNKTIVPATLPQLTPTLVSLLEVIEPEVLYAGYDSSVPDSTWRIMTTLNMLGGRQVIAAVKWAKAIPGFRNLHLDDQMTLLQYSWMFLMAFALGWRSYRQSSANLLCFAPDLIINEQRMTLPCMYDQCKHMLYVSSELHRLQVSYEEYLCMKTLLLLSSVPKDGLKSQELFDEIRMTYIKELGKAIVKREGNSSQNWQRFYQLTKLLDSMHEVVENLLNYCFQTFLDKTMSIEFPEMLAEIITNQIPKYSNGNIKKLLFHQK

Experiment [17] shares this target. The experiment is described as follows: qHTS assay to identify small molecule antagonists of the glucocorticoid receptor (GR) signaling pathway (AID 720692; active means well fitted inhibition curve with a large enough effect in the signal ratio in the repeat runs, not every such curve was filed as active; the % refers to the signal ratio; further: potency means the concentration at half of the fitted maximal effect). The method in brief:
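Tox21 10K library screened in concentration-response for blockade of dexamethasone (5 nM final)-induced GRE-bla reporter activity in HeLa cells; 18 h treatment, fluorescence read.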

Experiment [18] can be described thus: qHTS assay for small molecule disruptors of the mitochondrial membrane potential - cell viability (AID 720634; calls by dose curve;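 further: human HepG2 liver cancer cells; series mostly up to about 83 µM; on the % scale 0 is the no-effect control and ±100 the full control effect; nearly all actives have a fitted effect of over 20% in size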). The essentials:
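In this qHTS format, HepG2 cells plated overnight were pinned with compound, incubated 1 hr, and assayed for ATP luminescence with CellTiter-Glo after m-MPI dye addition.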

The nature of experiment [19]: qHTS assay for small molecule disruptors of the mitochondrial membrane potential (AID 720635). Further: potency means the concentration at half of the fitted maximal effect. The method in brief:
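HepG2 cells (2,000/well) attached overnight at 37C, then took compound for 1 hr at 37C, 5% CO2. Mito-MPS dye was added for 30 min; fluorescence was read at 490/535 nm (monomers) and 540/590 nm (aggregates).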

A number with no mark means an inactive call. Inconclusive results are not listed. Active and inactive are the calls of the source. Unless noted, the call rests on the fitted dose curve; in most records, active means well fitted curve in the direction sought with a large enough effect in the repeat runs; inconclusive means weak or mixed curves; inactive means no such curve, though single readings can be large; an effect the other way counts as inactive or inconclusive.

Turning to `C/C=C/C=O`, the Potency entry in [1], in [2], in experiment [3] and in experiment [17] was “inactive” in each case. For the same compound, the compound was classed as inactive in [4], in experiment [5], in [6], in experiment [7], in experiment [8] and in experiment [9]. Moreover, the result in [10], in [11], in experiment [12], in [13], in experiment [14] and in [15] was inactive. Also, the result in experiment [16] was inactive.
For `CCOP(O)OCC`, the Potency entry in experiment [1], in [2], in experiment [3], in experiment [18] and in experiment [17] was “inactive” in each case. Besides, the compound was called inactive in [4], in experiment [5], in experiment [7], in [8], in experiment [9] and in experiment [10]. The compound was called inactive in [11], in experiment [12], in experiment [13], in experiment [14], in [15] and in [16].
`COC(=O)C(C)N(C(=O)Cc1ccccc1)c1c(C)cccc1C` (stereo not drawn): the Potency result in experiment [1], in experiment [2] and in experiment [3] was “inactive” in each case. In addition, the outcome in experiment [4], in experiment [5], in experiment [7], in [8], in experiment [9] and in [10] was inactive. Moreover, the call in experiment [11], in [12], in experiment [13], in experiment [14], in experiment [15] and in [16] was inactive.
For `OCCCBr`, the Potency entry in experiment [1], in experiment [2], in [3], in experiment [18] and in [17] was “inactive” in each case. The compound was called inactive in [4], in [5], in experiment [6], in experiment [7], in experiment [8] and in experiment [9]. The outcome in experiment [10], in [11], in experiment [12], in [13], in experiment [14] and in experiment [15] was inactive. In experiment [16], the compound was classed as inactive.
`Clc1ccc(C(OCCN2CCCCC2)c2ccccc2)cc1` (stereo not drawn): the Potency result in [1], in [2], in [3], in experiment [18] and in [17] was “inactive” in each case. Further, the fluorescence, relative to Rose Bengal in experiment [4] was -0.716% [at 18.6 µM]. The fluorescence, % of fluorescein control in experiment [5] was -0.0264% [at 18.6 µM]; in [14], -0.0362% [at 18.6 µM]. Also, in experiment [6], the fluorescence, % of triamterene is 0.0368% [at 18.6 µM]. The fluorescence, % of fluorescent control is 0.965% [at 18.6 µM] in experiment [7]; -0.141% [at 18.6 µM] in experiment [9]; 0.321% [at 18.6 µM] in experiment [11]; 0.0001% [at 18.6 µM] in experiment [13]; 0.1% [at 18.6 µM] in experiment [15]. Further, in [8], the fluorescence, % of fluorescein is -0.14% [at 18.6 µM]. For the same compound, the activity change in [10] was -0.263% [at 18.6 µM]. The fluorescence, % of Rose Bengal in experiment [12] is 0.0745% [at 18.6 µM]. The call in [16] was inactive.
Regarding `CCCC(Cn1cncn1)c1ccc(Cl)cc1Cl` (stereo not drawn), the Potency entry in [1], in experiment [2] and in experiment [3] was “inactive” in each case. Also, the call in experiment [4], in [5], in experiment [7], in experiment [8], in experiment [9] and in experiment [10] was inactive. The result in experiment [11], in [12], in experiment [13], in [14] and in [15] was inactive. The Potency in experiment [17] is 49 µM (active).
As to `CC(=O)c1cc2c(cc1C)C(C)(C)C(C)CC2(C)C` (stereo not drawn), the Potency result in experiment [1] and in [3] was “inactive” each time. The figures for the Potency in experiment [2] and in experiment [19] were 61.1 µM (active) and 54.5 µM (active), respectively. Further, the outcome in experiment [4], in experiment [5], in experiment [6], in experiment [7], in experiment [8] and in experiment [9] was inactive. For the same compound, the compound was called inactive in [10], in experiment [11], in experiment [12], in experiment [13], in [14] and in [15].
Regarding `CCCCC(CC)COP(=O)(Oc1ccccc1)Oc1ccccc1` (stereo not drawn), the Potency entry in [1], in experiment [2], in experiment [3] and in experiment [17] was “inactive” in each case. For the same compound, the outcome in experiment [4], in experiment [5], in [6], in experiment [7], in experiment [8] and in [9] was inactive. In addition, the result in experiment [10], in experiment [11], in [12], in experiment [13], in experiment [14] and in experiment [15] was inactive. Further, in experiment [16], the result was inactive.

The values are drawn from PubChem BioAssay (Tox21).
